Bioassay records from PubChem.
An excerpt weighted towards active compounds, which were near 2.2% of everything screened.
ANO1 block: mouse TMEM16A channel inhibition, primary screen; HEK293 TMEM16A/YFP iodide influx fluorescence, ionomycin; normalized B-score (activity score, 25-100; higher = stronger inhibition) at 10 µM; 1.2% of 310,000 active; AID 588511;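 active means ratio plate-corrected score three or more library SD toward inhibition, starting fluorescence score within five deviations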;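 further: score derived from kinetic fluorescence span divided by baseline fluorescence per well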
GRK2 aptamer HTS: blocks RNA aptamer binding to human GRK2; P25098; bead flow cytometry, FAM-aptamer displacement from GRK2; inhibition of aptamer binding, % at 10 µM; 0.59% of 330,000 active;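 active means inhibition of aptamer binding above 40%, roughly 3 SD of noise, on plates passing a quality check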;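 further: median bead fluorescence of bound FAM aptamer so fluorescent compounds give negative values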
ANO1 activ: activates or potentiates the mouse TMEM16A chloride channel | Q8BHY3 | HEK293 TMEM16A/YFP-H148Q/I152L, iodide quench fluorescence; hits give low values | 0.3% of 340,000 active | B-score at 10 µM;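 active means fluorescence-ratio B-score plate-corrected deviation score at least 3 library SD below zero, with starting fluorescence score within 5 deviations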;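 further: channel opened by trigger with iodide after compound preincubation; score built on the fluorescence ratio of max minus min over baseline; more negative score means more quench and so TMEM16A activation or potentiation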
NOD2 RIPK2 PPI: blocks binding of human NOD2 to RIPK2. O43353. CHO BLA complementation NOD2-RIPK2, CCF4 ratio. inhibition, % at 4.98 µM. 0.38% of 360,000 active; in the data active means inhibition above about 21%
TLR4-MyD88 BLA: inhibitors of human TLR4-MyD88 binding | O00206+Q99836 | 0.18% of 200,000 active | HeLa CL3-4 TLR4/MyD88 BLA complementation, FRET ratio | inhibition, % at 8.4 µM | AID 861; in the data active means inhibition above about 25%
Target sequence (O00206 whole entry, looked up): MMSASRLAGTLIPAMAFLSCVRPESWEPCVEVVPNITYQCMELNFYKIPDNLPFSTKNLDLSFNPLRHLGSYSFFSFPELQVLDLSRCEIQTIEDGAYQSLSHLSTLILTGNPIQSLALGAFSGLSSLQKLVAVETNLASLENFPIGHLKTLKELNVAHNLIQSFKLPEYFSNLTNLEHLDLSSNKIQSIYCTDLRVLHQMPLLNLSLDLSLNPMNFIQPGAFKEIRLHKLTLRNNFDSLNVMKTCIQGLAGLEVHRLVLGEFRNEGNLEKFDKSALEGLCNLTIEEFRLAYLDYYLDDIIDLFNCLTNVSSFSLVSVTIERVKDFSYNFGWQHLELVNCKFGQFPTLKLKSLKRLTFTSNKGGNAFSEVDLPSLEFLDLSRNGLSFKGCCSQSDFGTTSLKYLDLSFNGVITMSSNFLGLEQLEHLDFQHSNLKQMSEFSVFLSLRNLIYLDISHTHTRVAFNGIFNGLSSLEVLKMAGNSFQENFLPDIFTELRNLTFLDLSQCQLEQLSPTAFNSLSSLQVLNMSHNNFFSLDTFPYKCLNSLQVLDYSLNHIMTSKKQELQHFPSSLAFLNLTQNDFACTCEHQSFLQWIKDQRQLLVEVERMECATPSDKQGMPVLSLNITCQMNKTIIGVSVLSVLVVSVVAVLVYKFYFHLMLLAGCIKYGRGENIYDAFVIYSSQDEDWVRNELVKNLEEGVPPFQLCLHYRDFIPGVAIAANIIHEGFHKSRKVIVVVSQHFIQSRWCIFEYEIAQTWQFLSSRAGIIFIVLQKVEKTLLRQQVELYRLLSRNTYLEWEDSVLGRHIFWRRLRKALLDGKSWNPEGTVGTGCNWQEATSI
Target sequence (Q99836 whole entry, looked up): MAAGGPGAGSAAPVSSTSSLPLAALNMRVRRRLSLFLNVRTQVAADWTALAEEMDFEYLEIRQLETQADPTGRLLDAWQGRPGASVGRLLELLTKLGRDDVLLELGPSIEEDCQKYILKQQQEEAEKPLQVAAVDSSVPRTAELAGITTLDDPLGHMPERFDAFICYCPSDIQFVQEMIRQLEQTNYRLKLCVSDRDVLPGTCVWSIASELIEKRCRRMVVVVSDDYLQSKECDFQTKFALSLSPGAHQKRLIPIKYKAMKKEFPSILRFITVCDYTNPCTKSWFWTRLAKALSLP
TLR9-MyD88 block: inhibitors of human TLR9-MyD88 binding. inhibition, % at 4.98 µM. Q9NR96+Q99836. CHO BLA complementation TLR9-MyD88, CCF4 FRET ratio. 0.21% of 340,000 active;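 active means inhibition above the mean over all tested compounds plus 3 SD, cut at about 21% in these data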
A number is an active result.

For O=C(N/N=C/c1cn(Cc2ccccc2)c2ccccc12)c1ccncc1 the results were ANO1 block 100, GRK2 aptamer HTS inactive, ANO1 activ inactive, NOD2 RIPK2 PPI inactive, TLR4-MyD88 BLA inactive and TLR9-MyD88 block inactive.
CCOC(=O)NC(=O)/C(C#N)=N/Nc1c(F)cccc1F was read as ANO1 block inactive, GRK2 aptamer HTS inactive, ANO1 activ inactive, NOD2 RIPK2 PPI inactive, TLR4-MyD88 BLA inactive and TLR9-MyD88 block inactive.
For CC(=O)Nc1cccc(-c2cc(-c3c(Cl)cccc3Cl)no2)c1 the results were ANO1 block inactive, GRK2 aptamer HTS inactive, ANO1 activ inactive, NOD2 RIPK2 PPI inactive and TLR9-MyD88 block inactive.
For O=C(NC1CCCC1)C1C(c2ccc(C(F)(F)F)cc2)=Nc2ccccc2N1C(=O)c1cc2ccccc2[nH]1 (stereo unspecified) the results were NOD2 RIPK2 PPI inactive.
COc1ccc(-c2nc(CSCC(=O)NCc3ccco3)c(C)o2)cc1 was read as ANO1 block 100, GRK2 aptamer HTS inactive, ANO1 activ inactive, NOD2 RIPK2 PPI inactive, TLR4-MyD88 BLA inactive and TLR9-MyD88 block inactive.
For Cc1cc(=O)oc2c(CN3CCN(C)CC3)c(O)c(Cl)cc12 the results were ANO1 block inactive, GRK2 aptamer HTS inactive, ANO1 activ inactive, NOD2 RIPK2 PPI inactive, TLR4-MyD88 BLA inactive and TLR9-MyD88 block inactive.
CC(=O)Nc1ccc(Oc2cc(C#N)c(C#N)cc2N2CCOCC2)cc1 was read as ANO1 block inactive, GRK2 aptamer HTS inactive, ANO1 activ inactive, NOD2 RIPK2 PPI inactive, TLR4-MyD88 BLA inactive and TLR9-MyD88 block inactive.
Screening CCN(CC)Cc1cc2ccccc2c2c1COC2 returned ANO1 block 25, GRK2 aptamer HTS inactive, ANO1 activ inactive, NOD2 RIPK2 PPI inactive, TLR4-MyD88 BLA inactive and TLR9-MyD88 block inactive.
Cc1ccc2c(c1)C(=O)N1[C@H]3c4ccccc4OC[C@@H]3[C@H](c3ccccc3)[C@]1(C)C(=O)N2 was read as GRK2 aptamer HTS 93, ANO1 activ inactive, NOD2 RIPK2 PPI inactive and TLR9-MyD88 block inactive.
For Cc1ccc2oc(C(=O)N3CCN(CC(=O)NC(C)C)CC3)c(C)c2c1 the results were ANO1 block inactive, GRK2 aptamer HTS inactive, ANO1 activ inactive, NOD2 RIPK2 PPI inactive and TLR9-MyD88 block inactive.
`Cc1cccc2nc(COc3ccc(-c4ccccc4)cc3)cn12` gave ANO1 block 100, GRK2 aptamer HTS inactive and TLR4-MyD88 BLA inactive.
For COc1ccc(OC)c(S(=O)(=O)Nc2cccc3ccc(O)cc23)c1 the results were ANO1 block inactive, GRK2 aptamer HTS inactive, ANO1 activ inactive, NOD2 RIPK2 PPI inactive and TLR9-MyD88 block inactive.
Cc1ccc(C(=O)CN(C(=O)c2ccc(Cl)c(Cl)c2)N2C(=O)C3CCCCC3C2=O)cc1C (stereo unspecified) was read as ANO1 block inactive, GRK2 aptamer HTS inactive, ANO1 activ -5.5, NOD2 RIPK2 PPI inactive, TLR4-MyD88 BLA inactive and TLR9-MyD88 block inactive.
`O=C(C1CCN(S(=O)(=O)c2cccc3nsnc23)CC1)N1CC=C(c2ccccc2)CC1` gave ANO1 block 25, GRK2 aptamer HTS inactive, ANO1 activ inactive, NOD2 RIPK2 PPI inactive, TLR4-MyD88 BLA inactive and TLR9-MyD88 block inactive.
Cc1ccc(S(=O)(=O)N(C)C)cc1NC(=O)c1cc(=O)[nH]c2ccccc12 was read as ANO1 block inactive, GRK2 aptamer HTS inactive, ANO1 activ -6.6, NOD2 RIPK2 PPI inactive, TLR4-MyD88 BLA inactive and TLR9-MyD88 block inactive.
Screening CC1CCCC2(C1)NC(=S)N(c1ccccc1)N2 (stereo unspecified) returned ANO1 block inactive, GRK2 aptamer HTS inactive, ANO1 activ inactive, NOD2 RIPK2 PPI inactive, TLR4-MyD88 BLA inactive and TLR9-MyD88 block inactive.
`OC(COCc1ccccc1)COCc1ccccc1` gave ANO1 activ inactive, NOD2 RIPK2 PPI inactive and TLR9-MyD88 block inactive.
CC[C@H](C)[C@H]1O[C@]2(CC[C@@H]1C)C[C@@H]1C[C@@H](CC=C(C)[C@@H](O[C@H]3C[C@H](OC)[C@@H](O[C@H]4C[C@H](OC)[C@@H](O)[C@H](C)O4)[C@H](C)O3)[C@@H](C)C=CC=C3CO[C@@H]4[C@H](O)C(C)=C[C@@H](C(=O)O1)[C@]34O)O2 was read as ANO1 block 25, GRK2 aptamer HTS inactive, ANO1 activ inactive, NOD2 RIPK2 PPI inactive and TLR9-MyD88 block inactive.
CC1=NOC(=O)/C1=C\c1ccc(-c2cccc(Cl)c2)o1 was read as ANO1 block 100, GRK2 aptamer HTS inactive, ANO1 activ inactive, NOD2 RIPK2 PPI inactive, TLR4-MyD88 BLA inactive and TLR9-MyD88 block inactive.
Screening C=CC[N+](C)(C)CCCNC(=O)/C=N/O returned ANO1 block inactive, GRK2 aptamer HTS inactive, ANO1 activ inactive, NOD2 RIPK2 PPI inactive, TLR4-MyD88 BLA inactive and TLR9-MyD88 block inactive.
For O=C(Cn1cc(C(=O)c2cccs2)c2ccccc21)NCC1CCCO1 (stereo unspecified) the results were ANO1 block inactive, GRK2 aptamer HTS inactive, ANO1 activ inactive, NOD2 RIPK2 PPI inactive, TLR4-MyD88 BLA inactive and TLR9-MyD88 block inactive.
For CN(CC(=O)Nc1ccccc1N1CCOCC1)S(=O)(=O)c1ccc(F)cc1 the results were ANO1 block 25, GRK2 aptamer HTS inactive, ANO1 activ inactive, NOD2 RIPK2 PPI inactive, TLR4-MyD88 BLA inactive and TLR9-MyD88 block inactive.
`Cc1cc2cc(CNC(=O)c3cc4ccccc4o3)ccc2n1C` gave ANO1 block inactive, GRK2 aptamer HTS 87 and TLR4-MyD88 BLA inactive.
For O=C(O)Cc1ccc(O)cc1 the results were ANO1 block inactive, GRK2 aptamer HTS inactive, ANO1 activ inactive, NOD2 RIPK2 PPI inactive and TLR9-MyD88 block inactive.
For O=[N+]([O-])c1ccc(O)c(-c2cc(C(F)(F)F)nc(-c3ccccc3)n2)c1 the results were ANO1 block 100, GRK2 aptamer HTS inactive, ANO1 activ inactive, NOD2 RIPK2 PPI inactive and TLR9-MyD88 block inactive.
`N#CC1=C(N)NC(SCc2ccc(Cl)cc2)=C(C#N)C12CCCCC2` gave ANO1 block 100, GRK2 aptamer HTS inactive, ANO1 activ inactive, NOD2 RIPK2 PPI inactive, TLR4-MyD88 BLA inactive and TLR9-MyD88 block inactive.
`COc1nc(C)cc(C)c1S(=O)(=O)c1ccccc1C` gave ANO1 block inactive, GRK2 aptamer HTS inactive, ANO1 activ inactive, NOD2 RIPK2 PPI inactive and TLR9-MyD88 block inactive.
Screening N#Cc1c(NC(=O)CCC(=O)O)sc2c1CCCCC2 returned ANO1 block inactive, GRK2 aptamer HTS inactive, ANO1 activ inactive, NOD2 RIPK2 PPI inactive, TLR4-MyD88 BLA inactive and TLR9-MyD88 block inactive.
`CCCNC(=O)OC[C@H]1O[C@H](CCO/N=C/C[C@@H]2C=C[C@H](OC(C)=O)[C@@H](COC(C)=O)O2)C=C[C@@H]1Oc1ccc(OC)cc1` gave ANO1 block 25, GRK2 aptamer HTS inactive and TLR4-MyD88 BLA inactive.
For CCn1c(=O)c2cc(C(=O)NCCCOC)sc2c2ccccc21 the results were ANO1 block inactive, GRK2 aptamer HTS inactive, ANO1 activ inactive, NOD2 RIPK2 PPI inactive and TLR9-MyD88 block inactive.
